Experimental data reported in PubChem BioAssay (NCI).
The panel holds about 79,000 compounds, 15% with a hit somewhere; the sample as a whole holds those more often. Activity calls are given as the source filed them. No stated cut-off is given here; in the data, active means growth inhibition above about 70%; inactive means the rest.

What was measured:
[1] = NCI Yeast Anticancer Drug Screen. Data for the rad50 strain (AID 155);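 further: 0% = growth of vehicle-only cultures of the same strain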; details: S. cerevisiae rad50 strain growth inhibition, active compounds read high
How it was run: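 Inhibition values express reduced yeast growth in compound-treated cultures relative to vehicle-treated controls.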

[2] = NCI Yeast Anticancer Drug Screen. Data for the mec2-1 strain (AID 157); details: S. cerevisiae mec2-1 strain, active compounds read high
How it was run: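 Compounds were applied to mec2-1 yeast cells. Their growth was then compared with that of vehicle-treated cultures to give growth inhibition.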

[3] = NCI Yeast Anticancer Drug Screen. Data for the sgs1 mgt1 strain (AID 161);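 further: 0% = growth of cultures given vehicle only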; details: S. cerevisiae sgs1 mgt1 strain, active compounds read high
How it was run: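 This yeast growth screen uses a strain with defined DNA-repair lesions; compound-treated growth is compared with vehicle-treated growth.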

[4] = NCI Yeast Anticancer Drug Screen. Data for the cln2 rad14 strain (AID 165);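 further: 0% = growth equal to vehicle treated cultures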; details: S. cerevisiae cln2 rad14 strain, active compounds read high
How it was run: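 Strain: cln2 rad14 yeast, altered in cell cycle control and DNA damage repair. Read-out: growth inhibition vs vehicle.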

[5] = NCI Yeast Anticancer Drug Screen. Data for the bub3 strain (AID 167); details: S. cerevisiae bub3 mutant strain, active compounds read high
How it was run: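 Steps: expose the mutant yeast strain to compound; grow alongside vehicle-treated cultures; measure growth; express inhibition against the vehicle cultures.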

[6] = NCI Yeast Anticancer Drug Screen. Data for the mlh1 rad18 strain (AID 175); details: S. cerevisiae mlh1 rad18 strain growth inhibition, active compounds read high
How it was run: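 A repair-deficient yeast strain is exposed to test compound, and growth is scored relative to vehicle-treated controls.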

[7] = at 5.0 µM (retest, dose inferred, filed as 0.5)
[8] = at 50.0 µM (retest, dose inferred, filed as 5.0)

Measured: growth inhibition

CC(=O)OC[C@@]1(C)[C@@H]2CC[C@]3(C)[C@H](C(=O)C=C4[C@@H]5CC(C)(C)CC[C@]5(C(=O)O)CC[C@]43C)[C@@]2(C)CC[C@@H]1OC(C)=O
active: [1]; [8] 84% | [2]; [8] 88% | [2]; at 50.0 µM 94.2% | [3]; [8] 88% | [3]; at 50.0 µM 92.8% | [4]; [8] 93% | [4]; at 50.0 µM 95.7% | [5]; [8] 91% | [5]; at 50.0 µM 92.7% | [6]; [8] 88% | [6]; at 50.0 µM 95.6%
inactive: [1]; [7] 23% | [1]; at 50.0 µM 43.1% | [2]; [7] 23% | [3]; [7] 28% | [4]; [7] 39% | [5]; [7] 9% | [6]; [7] 29%

O=C1/C(=C/c2ccc([N+](=O)[O-])cc2)Sc2scc(-c3cccc([N+](=O)[O-])c3)[n+]21
active: [1]; [8] 98% | [1]; at 50.0 µM 83.5% | [2]; [8] 98% | [2]; at 50.0 µM 89.5% | [3]; [7] 96% | [3]; [8] 99% | [3]; at 50.0 µM 90.6% | [4]; [8] 98% | [4]; at 50.0 µM 90.6% | [5]; [7] 99% | [5]; [8] 99% | [5]; at 50.0 µM 87% | [6]; [8] 99% | [6]; at 50.0 µM 91.1%
inactive: [1]; [7] 69% | [2]; [7] 69% | [4]; [7] 53% | [6]; [7] 51%

Clc1ccccc1C=Nc1cccc2ccccc12
inactive: [1]; [7] -10% | [1]; [8] -24% | [1]; at 50.0 µM 22.4% | [2]; [7] -14% | [2]; [8] -17% | [2]; at 50.0 µM 32.4% | [3]; [7] -9% | [3]; [8] -1% | [3]; at 50.0 µM 27.1% | [4]; [7] 18% | [4]; [8] 8% | [4]; at 50.0 µM 13.9% | [5]; [7] 13% | [5]; [8] -3% | [5]; at 50.0 µM 35.8% | [6]; [7] -33% | [6]; [8] -54% | [6]; at 50.0 µM 23.4%

CCCCCCCCN(CCCCCCCC)C(=O)C(C)O (centres undefined)
active: [1]; [8] 98% | [1]; at 50.0 µM 98.7% | [2]; [8] 98% | [2]; at 50.0 µM 89.2% | [3]; [8] 99% | [3]; at 50.0 µM 97.7% | [4]; [8] 97% | [4]; at 50.0 µM 81.7% | [5]; [8] 99% | [5]; at 50.0 µM 97.5% | [6]; [8] 98% | [6]; at 50.0 µM 94%
inactive: [1]; [7] 14% | [2]; [7] -2% | [3]; [7] 20% | [4]; [7] 9% | [5]; [7] 6% | [6]; [7] 27%

COC(=O)C1(C)CCCC2(C)C3CC(=O)C(C(C)C)=CC3(O)CCC12 (centres undefined)
inactive: [1]; [7] 7% | [1]; [8] 8% | [1]; at 50.0 µM 10.7% | [2]; [7] -1% | [2]; [8] -3% | [2]; at 50.0 µM -3.25% | [3]; [7] 4% | [3]; [8] -15% | [3]; at 50.0 µM 3.1% | [4]; [7] -75% | [4]; [8] -27% | [4]; at 50.0 µM 13.7% | [5]; [7] 5% | [5]; [8] 2% | [5]; at 50.0 µM 0.8% | [6]; [7] 15% | [6]; [8] 19% | [6]; at 50.0 µM -5.95%

C=CCOc1ccccc1C(=O)OC
inactive: [1]; [7] 3% | [1]; [8] 0% | [1]; at 50.0 µM -4.6% | [2]; [7] 6% | [2]; [8] -4% | [2]; at 50.0 µM 7.9% | [3]; [7] -1% | [3]; [8] -5% | [3]; at 50.0 µM 7.2% | [4]; [7] 5% | [4]; [8] -4% | [4]; at 50.0 µM 30.9% | [5]; [7] -3% | [5]; [8] -10% | [5]; at 50.0 µM -2.45% | [6]; [7] 3% | [6]; [8] -1% | [6]; at 50.0 µM 0.3%

CCOC(=O)c1cn(CC)c2cc(-n3cccc3)ccc2c1=O
inactive: [1]; [7] -3% | [1]; [8] 28% | [1]; at 50.0 µM 31.4% | [2]; [7] -1% | [2]; [8] 21% | [2]; at 50.0 µM 20.6% | [3]; [7] -2% | [3]; [8] 39% | [3]; at 50.0 µM 56.4% | [4]; [7] -2% | [4]; [8] 17% | [4]; at 50.0 µM 22.2% | [5]; [7] 0% | [5]; [8] 27% | [5]; at 50.0 µM 33.5% | [6]; [7] 1% | [6]; [8] 50% | [6]; at 50.0 µM 47.2%

O=C(C(/C=N/C(=S)NCc1ccccc1)=C(/O)c1ccccc1)c1ccccc1
active: [1]; [8] 86% | [1]; at 50.0 µM 98.8% | [2]; at 50.0 µM 98% | [3]; at 50.0 µM 98.2% | [4]; [8] 87% | [4]; at 50.0 µM 97.7% | [5]; [8] 97% | [5]; at 50.0 µM 98.3% | [6]; [8] 71% | [6]; at 50.0 µM 98.7%
inactive: [1]; [7] 6% | [2]; [7] -1% | [2]; [8] 69% | [3]; [7] 3% | [3]; [8] 61% | [4]; [7] -9% | [5]; [7] 2% | [6]; [7] 12%
